Data reported in PubChem BioAssay (NCATS).
Values joined by “and” are separate entries in the source; they are usually repeats but may differ in a detail not shown here. Equal entries are not always repeated. Results filed as inconclusive are left out. Where a call stands in place of a potency, no number is given. Active and inactive are the calls of the source. Calls come from the whole dose curve. Square brackets hold non-standard residues; d marks the D form. Peptide text beside a SMILES is read from it. * marks the point of attachment. Sta = CC(C)C[C@H](N)[C@@H](O)CC(=O)O; Isovaleryl = CC(C)CC(=O)*

Tests used:
[1] = Cytotoxicity counterscreen for inhibitors of SARS-CoV-2 cell entry (AID 1645845); settings: cell viability (SARS-CoV-2 entry assay cells); series mostly up to 57.1 µM; note: nearly all actives have a fitted effect of over 50% in size
How it was run: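 Counterscreen run in the same HEK293-ACE2 line as the pseudotyped-particle entry assay, without particles. Viability after 48 h at 37 C was read as ATP luminescence, scaled between cell-containing and cell-free wells.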

[2] = Primary qHTS to identify inhibitors of SARS-CoV-2 cell entry (AID 1645846); settings: SARS-CoV-2 pseudovirus cell entry assay, luminescence; activity change, negative = inhibition: at 57.1 µM (top of the series) unless noted; series mostly up to 57.1 µM; note: nearly all actives have a fitted effect of over 45% in size
How it was run: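 Entry measured by luciferase signal 48 h after adding SARS-CoV-2-S pseudotyped MLV particles to HEK293-ACE2 cells preincubated 1 h with compounds. Normalisation: bald particles and spike particles.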
Potency is the fitted concentration of half-maximal effect.

Row | Compound | Potency [1] | activity change, negative = inhibition [2] | Potency [2]
1 | Cc1c(C(=O)NN2CCCCC2)nn(-c2ccc(Cl)cc2Cl)c1-c1ccc(Cl)cc1 | inactive | -26.4% | 
2 | O=C1C(c2[nH]c3ccccc3c2O)=Nc2ccccc21 | inactive | -0.955% | 
3 | Cc1ccc(=O)n(-c2ccccc2)c1 | inactive |  | inactive
4 | CN1CCOC(c2ccccc2)c2ccccc2C1 (configuration not stated) | inactive |  | inactive
5 | C#CC1(O)CC[C@H]2[C@@H]3CCC4=CCCC[C@@H]4[C@H]3CC[C@@]21C (some centres not stated) | inactive |  | inactive
6 | O=C1O[C@H]([C@@H](O)CO)C(O)=C1O | inactive |  | inactive
7 | O=C(NC1CCN(CCc2c[nH]c3ccccc23)CC1)c1ccccc1 | inactive | -25.8% | 
8 | C/C=C/c1ccc(O)c(OC)c1 | inactive | -1.3% | 
9 | CC1(C)O[C@@H]2C[C@H]3[C@@H]4CCC5=CC(=O)CC[C@]5(C)[C@@]4(F)[C@@H](O)C[C@]3(C)[C@]2(C(=O)CCl)O1 | inactive |  | inactive
10 | CC[N+](CC)(CC)CCOC(=O)C(C1CCCC1)C1CCCC1 | inactive | -6.21% | 
11 | Clc1ccc(Nc2nnc(Cc3ccncc3)c3ccccc23)cc1 | inactive | -4.34% | 
12 | C[N+](C)(C)CCOC(=O)CCC(=O)OCC[N+](C)(C)C | inactive |  | inactive
13 | O=c1[nH]cnc2c1ncn2[C@@H]1O[C@H](CO)[C@@H](O)[C@H]1O | inactive |  | inactive
14 | O=C(NCC1CN(c2ccc(N3CCOCC3=O)cc2)C(=O)O1)c1ccc(Cl)s1 (configuration not stated) | inactive | -26.5% and -55.1% | 
15 | NS(=O)(=O)c1cc2c(cc1Cl)NCNS2(=O)=O | inactive |  | inactive
16 | C[C@H](O)C(=O)Nc1c(I)c(C(=O)NC(CO)CO)c(I)c(C(=O)NC(CO)CO)c1I | inactive | 4.46% | 
17 | CCOc1ccccc1O[C@H](c1ccccc1)[C@H]1CNCCO1 | inactive | 0.393% | 
18 | CCCSS/C(CCO)=C(\C)N(C=O)Cc1cnc(C)nc1N | inactive | -57.5% | 
19 | CCN1C(=O)c2ccccc2C1Nc1ccc(OCCN2CCCCC2)cc1 (configuration not stated) | inactive | 0.117% | 
20 | C[C@H](N)C(=O)N[C@@H](C)C(=O)NC1[C@H]2CN(c3nc4c(cc3F)c(=O)c(C(=O)O)cn4-c3ccc(F)cc3F)C[C@@H]12 (some centres not stated) | inactive | -23% | 
21 | CC1(C)OC[C@@H](COC(=O)CCc2ccc(OC[C@@H](O)CNCCNC(=O)N3CCOCC3)cc2)O1 | inactive | -4.74% | 

Row | Compound | Potency [1] | activity change, negative = inhibition [2] | Potency [2]
22 | Oc1ccc(C(O)CNCCCCCCNCC(O)c2ccc(O)c(O)c2)cc1O (configuration not stated) | inactive |  | inactive
23 | C#C[C@]1(O)CC[C@H]2[C@@H]3CCc4cc(OC)ccc4[C@H]3CC[C@@]21C | inactive |  | inactive
24 | COC(=O)[C@H]1[C@H]2C[C@@H]3c4[nH]c5cc(OC)ccc5c4CCN3C[C@H]2C[C@@H](OC(=O)/C=C/c2ccc(O)c(OC)c2)[C@@H]1OC | inactive |  | 12.6 µM (active)
25 | c1ccc(CC2=NCCN2)cc1 | inactive |  | inactive
26 | C#C[C@]1(OC(C)=O)CC[C@H]2[C@@H]3CCC4=C/C(=N/O)CC[C@@H]4[C@H]3CC[C@@]21CC | inactive | -15.4% | 
27 | Cc1ccc(/C=N/n2c(-c3ccccc3)csc2=S)cc1 | inactive | -8.63% | 
28 | CCCCC(=O)O[C@]1(C(=O)CO)CC[C@H]2[C@@H]3CCC4=CC(=O)CC[C@]4(C)[C@H]3[C@@H](O)C[C@@]21C | inactive |  | inactive
29 | COc1ccc2cc1Oc1ccc(cc1)C[C@H]1c3c(cc4c(c3Oc3cc5c(cc3OC)CCN(C)[C@@H]5C2)OCO4)CCN1C | 14.1 µM (active) |  | 7.94 µM (active)
30 | CC1=C(C)C(=O)C(C(CCCCCC(=O)O)c2ccccc2)=C(C)C1=O (configuration not stated) | inactive |  | inactive
31 | CC(=O)OCC(=O)NCCCOc1cccc(CN2CCCCC2)c1 | inactive |  | inactive
32 | C[C@H]1NCc2cc(-c3ccc4c(=O)c(C(=O)O)cn(C5CC5)c4c3OC(F)F)ccc21 | inactive | -12.7% [at 27.1 µM] | 
33 | CC(O)Cn1cnc2c1c(=O)n(C)c(=O)n2C (configuration not stated) | inactive | 0.504% | 
34 | OCc1ccccc1O | inactive |  | inactive
35 | CC(=O)/C=C/C=C1/C2CCC(C2)C1(C)C (configuration not stated) | inactive | -3.44% | 
36 | CC/C(=C(/CC)c1ccc(O)cc1)c1ccc(O)cc1 | inactive |  | 17.8 µM (active)
37 | CCOCCOC(=O)/C=C/c1ccc(OC)cc1 | inactive |  | inactive
38 | C[C@]12C=CC(=O)C=C1CC[C@H]1[C@@H]3C[C@@H](O)[C@](O)(C(=O)CO)[C@@]3(C)C[C@H](O)[C@@]12F | inactive | 4.58% | 
39 | Nc1ccc(S(=O)(=O)Nc2nccs2)cc1 | inactive | 4.2% | 
40 | CCOC(=O)c1cc(=O)c2c(OCC(COc3cccc4oc(C(=O)OCC)cc(=O)c34)OC(=O)[C@@H](N)CCCCN)cccc2o1 | inactive |  | inactive
41 | O=C(OCC(O)CO)c1ccccc1Nc1ccnc2cc(Cl)ccc12 (configuration not stated) | inactive | -18.4% | 
42 | Cc1nc(C2CCCCC2)c(-c2ccc(S(N)(=O)=O)c(F)c2)o1 | inactive |  | inactive

Row | Compound | Potency [1] | activity change, negative = inhibition [2] | Potency [2]
43 | CN(C)[C@@H](CCOc1cccc2ccccc12)c1ccccc1 | inactive |  | 10 µM (active)
44 | CCCC(=O)O[C@]1(C(=O)CC)CC[C@H]2[C@@H]3CCC4=CC(=O)CC[C@]4(C)[C@H]3[C@@H](O)C[C@@]21C | inactive |  | inactive
45 | Cc1ccc(N(CC2=NCCN2)c2cccc(O)c2)cc1 | inactive | -6.91% and 2.72% | 
46 | O=c1ccc2ccccc2o1 | inactive |  | inactive
47 | CCCc1ncc(C[n+]2ccccc2C)c(N)n1 | inactive | 0.0229% | 
48 | CC(=O)N(CC(O)CN(C(C)=O)c1c(I)c(C(=O)NCC(O)CO)c(I)c(C(=O)NCC(O)CO)c1I)c1c(I)c(C(=O)NCC(O)CO)c(I)c(C(=O)NCC(O)CO)c1I (configuration not stated) | inactive |  | inactive
49 | COC(=O)C1=C(C)NC(C)=C(C(=O)OC)C1c1ccccc1[N+](=O)[O-] | inactive | -30.6% | 
50 | CC(C)CC(=O)N[C@H](C(=O)N[C@H](C(=O)N[C@@H](CC(C)C)[C@@H](O)CC(=O)N[C@@H](C)C(=O)N[C@@H](CC(C)C)[C@@H](O)CC(=O)O)C(C)C)C(C)C (Isovaleryl-VV[Sta]A[Sta]-OH) | inactive | -12.9% | 
51 | O=C(O)COC(=O)Cc1ccccc1Nc1c(Cl)cccc1Cl | inactive |  | inactive
52 | NS(=O)(=O)c1cc2c(cc1Cl)CN(C1CCCCC1)C2=O | inactive |  | inactive
53 | O=[N+]([O-])c1nccn1CO[C@@H](CO)[C@H](O)CO | inactive |  | inactive
54 | CC(=O)O[C@H]1C[C@@H]2CC[C@@H]3[C@H](CC[C@@]4(C)[C@H]3C[C@H]([N+]3(C)CCCCC3)[C@@H]4OC(C)=O)[C@@]2(C)C[C@@H]1N1CCCCC1 | inactive | -7.24% | 
55 | FC(F)(F)C(F)(F)C(F)(F)C(F)(F)C(F)(F)C(F)(F)C(F)(F)C(F)(F)Br | inactive | -12.9% | 
56 | COc1cc(OC)cc(OC)c1 | inactive |  | inactive
57 | COc1ccccc1N1CCN(CCCNc2cc(=O)n(C)c(=O)n2C)CC1 | inactive | -0.464% | 
58 | Cc1ccc(C(=O)Nc2ccc(S(=O)(=O)O)c3cc(S(=O)(=O)O)cc(S(=O)(=O)O)c23)cc1NC(=O)c1cccc(NC(=O)Nc2cccc(C(=O)Nc3cc(C(=O)Nc4ccc(S(=O)(=O)O)c5cc(S(=O)(=O)O)cc(S(=O)(=O)O)c45)ccc3C)c2)c1 | inactive | -17.2% [at 27.1 µM] | 
59 | Nc1ccn(C2CO[C@H](CO)O2)c(=O)n1 (some centres not stated) | inactive |  | inactive
60 | CCC(=O)Oc1ccc2c(c1)CC[C@@H]1[C@@H]2CC[C@@]2(C)[C@H]1C[C@@H](OC(=O)CC)[C@@H]2OC(=O)CC | inactive |  | inactive
61 | CC(C)N=C(N)/N=C(\N)Nc1ccc(Cl)cc1 | inactive |  | inactive
62 | CC1(C)[C@@H](OC(=O)CCC(=O)O)CC[C@]2(C)[C@H]3C(=O)C=C4[C@@H]5C[C@@](C)(C(=O)O)CC[C@]5(C)CC[C@@]4(C)[C@]3(C)CC[C@@H]12 | inactive |  | inactive
63 | CO[C@]1(NC(=O)CSC(F)F)C(=O)N2C(C(=O)O)=C(CSc3nnnn3CCO)CO[C@H]21 | inactive |  | inactive

Row | Compound | Potency [1] | activity change, negative = inhibition [2] | Potency [2]
64 | CCn1cc(C(=O)O)c(=O)c2cc(F)c(N3CCN(C)CC3)cc21 | inactive |  | inactive
65 | CNC[C@H](O)c1ccc(O)c(O)c1 | inactive |  | inactive
66 | CN(C)CCN(Cc1cccs1)c1ccccn1 | inactive | -3.24% | 
67 | NS(=O)(=O)c1cc2c(cc1Cl)NC(C1CC3C=CC1C3)NS2(=O)=O (configuration not stated) | inactive |  | inactive
68 | CCN(CC)C(=O)Nc1ccc(OCC(O)CNC(C)(C)C)c(C(C)=O)c1 (configuration not stated) | inactive | -2.7% | 
69 | CCn1cc(C(=O)O)c(=O)c2cc(F)c(N3CCNCC3)nc21 | inactive |  | inactive
70 | CCOC(=O)NNc1nncc2ccccc12 | inactive |  | inactive
71 | CCOc1cc(N)c(Cl)cc1C(=O)NCC1CN(Cc2ccc(F)cc2)CCO1 (configuration not stated) | inactive |  | inactive
72 | CCCn1cnc2c1c(=O)n(CCCCC(C)=O)c(=O)n2C | inactive |  | inactive
73 | C[C@@H]1C[C@H]2[C@@H]3CCC4=CC(=O)C=C[C@]4(C)[C@@]3(F)[C@@H](O)C[C@]2(C)[C@H]1C(=O)CO | inactive |  | inactive
74 | c1ccc2[nH]c(-c3cscn3)nc2c1 | inactive |  | inactive
75 | CC(C)[C@@H]1CC[C@@H](C)CC1=O | inactive |  | inactive
76 | c1ccc(CNCCNCc2ccccc2)cc1 | inactive | -30.1% | 
77 | CN1CCN(CCCN2c3ccccc3Sc3ccc(S(=O)(=O)N(C)C)cc32)CC1 | inactive |  | 25.1 µM (active)
78 | COc1cc(NS(=O)(=O)c2ccc(N)cc2)nc(OC)n1 | inactive | 2.7% | 
79 | NS(=O)(=O)c1cc(C(=O)O)c(NCc2ccco2)cc1Cl | inactive |  | inactive
80 | CO/N=C(/C(=O)N[C@@H]1C(=O)N2C(C(=O)O)=C(Cn3nnc(C)n3)CS[C@H]12)c1csc(N)n1 | inactive |  | inactive
81 | O=C(OCC(O)CO)c1ccccc1Nc1ccnc2c(C(F)(F)F)cccc12 (configuration not stated) | inactive |  | inactive
